Sampled rows, rich in hits. Any-hit rate of the full collection: about 4.1%.
hcDAF12 agonist – H. contortus DAF-12 nuclear receptor activators, primary screen, cell-based, luminescence, HEK293, lit1-tk-luc reporter; HEK293 hcDAF-12 lit1-tk-luc reporter; 0% DMSO, 100% Δ7-dafachronic acid; activation, % at 6.8 µM; hit rate 1.4% among 370,000;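 active = activation above the mean of all tested compounds plus 3 SD, cut at about 5.5% in these data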;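 also: 100% = response to 3 µM Δ7-dafachronic acid high control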
PolyA inhibitor – polyadenylation inhibitors in yeast reporter cells, primary screen, luminescence, S. cerevisiae. S. cerevisiae SKY197-pL101 polyadenylation reporter, beta-gal luminescence; efflux-impaired pdr1/pdr3 knockout yeast; score 100 = 6 SD above DMSO. activity score, % at 12 µM. hit rate 0.02% among 300,000;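 active = lowest replicate activity score at least 50, where 100 means six control SD above control mean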;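 also: yeast exposed to compound for 9 h at 30 °C; higher score means more reporter readthrough which indicates perturbed polyadenylation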
DAX1 inh-1 – DAX1 (NR0B1) inhibitors on StAR promoter, primary screen, cell-based, luminescence, SF-1 (NR5A1), full-length DAX-1; HEK293T StAR-luciferase reporter, SF-1/DAX-1 repression relief; inhibition, % at 6.8 µM; hit rate 1.1% among 370,000; AID 652010, 2013;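 active = inhibition above the mean over all tested compounds plus 3 SD, cut at about 3.6% in these data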;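 also: 0% = DAX-1 cells with DMSO and 100% = cells lacking DAX-1 with DMSO; higher inhibition means more luminescence from relief of DAX-1 repression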
ssDAF-12 act – S. stercoralis DAF-12 nuclear receptor activators, primary screen, cell-based, luminescence, HEK293, GRIP1 co-expression, lit1-tk-luc; Nuclear hormone receptor DAF-12 (Strongyloides stercoralis); activation, % at 6.8 µM; HEK293 ssDAF-12/GRIP1 lit1-tk-luc reporter; % of 3 µM dafachronic acid response; hit rate 1% among 370,000;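 active = activation above the mean over all tested compounds plus 3 SD, cut at about 0.9% in these data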;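 also: 0% = DMSO-only wells and 100% = 3 µM delta7-dafachronic acid wells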
hgDAF-12 ag – H. glycines DAF-12 receptor agonists, primary screen, cell-based, luminescence, HEK293, GAL4 fusion, UAS-luciferase; hit rate 1.8% among 370,000; Nuclear hormone receptor DAF-12 (Heterodera glycines), GAL4 fusion; HEK293 GAL4-hgDAF12 UAS-luciferase reporter, agonist luminescence; normalized to butyrate control; activation, % at 6.8 µM; AID 687014, 2013;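 active = activation above a cutoff set at the mean of all screened compounds plus 3 SD, cut at about 10% in these data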;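 also: 0% = DMSO wells and 100% = sodium butyrate wells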
DAX1 inh-2 – DAX1 (NR0B1) inhibitors, primary screen, cell-based, HEK293, Gal4-DAX1, luciferase luminescence; Nuclear receptor subfamily 0 group B member 1 (Homo sapiens), P51843; HEK293 Gal4-DAX1 luciferase reporter; inhibition, % at 6.75 µM; hit rate 0.99% among 340,000;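 active = inhibition above the mean over all tested compounds plus 3 SD, cut at about 4.2% in these data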;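 also: 0% = DAX1-transfected cells with DMSO and 100% = empty-vector control cells with DMSO; inhibition shows as a rise in luminescence from relieved DAX1 repression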
Target sequence (P51843 207-470 limits assumed): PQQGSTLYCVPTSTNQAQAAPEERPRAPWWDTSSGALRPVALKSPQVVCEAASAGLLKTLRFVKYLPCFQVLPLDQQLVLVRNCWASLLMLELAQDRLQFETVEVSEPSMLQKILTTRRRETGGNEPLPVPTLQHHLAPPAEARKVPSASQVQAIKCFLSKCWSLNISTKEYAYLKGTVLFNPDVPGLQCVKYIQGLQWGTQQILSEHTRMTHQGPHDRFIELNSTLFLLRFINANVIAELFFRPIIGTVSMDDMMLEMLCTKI
hgDAF12 ag – H. glycines DAF-12 receptor agonists, confirmation, cell-based, luminescence, HEK293, GAL4-LBD fusion | shares compounds with hgDAF-12 ag | HEK293 GAL4-hgDAF12 luciferase reporter, agonist mode; percent of butyrate response | activation, % at 6.8 µM | hit rate 80% among 3,300;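 active = mean activation over triplicate wells above the hit cutoff derived from the earlier primary screen, cut at about 11% in these data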;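 also: 0% = DMSO low control and 100% = 2 mM sodium butyrate high control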
LXRb DAF12 ctr – LXR agonists, Gal4 luciferase reporter, confirmation, counter-screen for hgDAF-12 agonist project, cell-based, luminescence, HEK293, H. glycines campaign; shares compounds with hgDAF-12 ag; 24 h; activation, % at 6.8 µM; 3,300 tested, under 10 active; AID 743051, 2013;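 active = mean activation of the triplicate above a set limit carried over from the primary screen, none filed active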
* = called active by the depositor.

Results for Cc1sc(N/N=C/c2cccnc2)nc1-c1ccccc1 ?
hcDAF12 agonist: -2; PolyA inhibitor: -16; DAX1 inh-1: -1; ssDAF-12 act: -1; hgDAF-12 ag: -7; DAX1 inh-2: -3

How did Cc1nn(-c2ccc(F)cc2)c(Cl)c1/C=N/NC(=O)c1cccs1 do in these assays?
hcDAF12 agonist: 0; PolyA inhibitor: 3; DAX1 inh-1: 2; ssDAF-12 act: 0; hgDAF-12 ag: 15*; DAX1 inh-2: 2; hgDAF12 ag: 6; LXRb DAF12 ctr: 0

Results for COc1ccccc1C(=O)COC(=O)c1ccc(N(C)C)cc1 ?
hcDAF12 agonist: 5; PolyA inhibitor: 1; DAX1 inh-1: 3; ssDAF-12 act: 0; hgDAF-12 ag: 16*; DAX1 inh-2: 4.5*; hgDAF12 ag: 13*; LXRb DAF12 ctr: 1

Results for O=C(COC(=O)CNS(=O)(=O)c1ccc(F)c(F)c1F)NC1CC1 ?
hcDAF12 agonist: 0; PolyA inhibitor: 3; DAX1 inh-1: 1; ssDAF-12 act: -1; hgDAF-12 ag: 5; DAX1 inh-2: -2

How did Cc1cc(C(=O)NCCc2ccccc2)ccc1[N+](=O)[O-] do in these assays?
hcDAF12 agonist: 6; PolyA inhibitor: 13; DAX1 inh-1: 3; ssDAF-12 act: 0; hgDAF-12 ag: 13*; DAX1 inh-2: 3; hgDAF12 ag: 12*; LXRb DAF12 ctr: 0

What do the screens show for `COc1cccc(C(=O)NCCSc2ccc(C)cc2)c1`?
hcDAF12 agonist: -1; PolyA inhibitor: 9; DAX1 inh-1: -1; ssDAF-12 act: -1; hgDAF-12 ag: -1; DAX1 inh-2: 0

What do the screens show for `CCc1ccc(NC(=O)c2ccccc2SC)cc1`?
hcDAF12 agonist: 1; PolyA inhibitor: 3; DAX1 inh-1: 3; ssDAF-12 act: 1; hgDAF-12 ag: 16*; DAX1 inh-2: 2; hgDAF12 ag: 4; LXRb DAF12 ctr: 0

What do the screens show for `CN(C)C=Nc1ncc2c([nH]c3ccccc32)c1C#N`?
hcDAF12 agonist: -1; PolyA inhibitor: -1; DAX1 inh-1: 0; ssDAF-12 act: -2; hgDAF-12 ag: 22*; DAX1 inh-2: 0; hgDAF12 ag: 7; LXRb DAF12 ctr: 0

Results for CC(C)CSc1nnc2c(n1)[nH]c1ccccc12 ?
hcDAF12 agonist: 6.4*; PolyA inhibitor: -5; DAX1 inh-1: 4.0*; ssDAF-12 act: 1.2*; hgDAF-12 ag: 14*; DAX1 inh-2: 2; hgDAF12 ag: 12*; LXRb DAF12 ctr: 1

What do the screens show for `O=C(NNc1nc2ccccc2s1)Nc1ccc(Cl)c(Cl)c1`?
hcDAF12 agonist: 2; PolyA inhibitor: 8; DAX1 inh-1: 0; ssDAF-12 act: -1; hgDAF-12 ag: -7; DAX1 inh-2: 0

Results for CCOC(=O)C1=C(COC(=O)c2ccc([N+](=O)[O-])o2)NC(=O)NC1C (centres undefined) ?
hcDAF12 agonist: 0; DAX1 inh-1: 0; ssDAF-12 act: 0; hgDAF-12 ag: -1; DAX1 inh-2: 1

Bioassay records as filed in PubChem.
